Compound activity (PubChem)
SW480 rereplic: inducers of DNA re-replication in SW480 colon cancer cells. SW480 DNA re-replication, Hoechst DNA content imaging, 48 h. Potency, µM (top dose mostly 46.1 µM), for the others: at the top dose re-replication activation, most hits filed as activators. 340,000 tested, 1.8% active; further: % of control where 0% means no effect; nearly all actives have a fitted effect of over 55% in size
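Compounds, transferred as 23 nL by pin tool, were incubated with cells for 48 hr; DNA content per nucleus was then quantified by Hoechst staining and fluorescence plate imaging.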
KB-V1 cytotox: kills drug-selected multidrug resistant KB-V1 cells; Potency, µM (titrated, usually from 46.1 µM), usual class: cytotoxic; KB-V1 MDR cells viability, CellTiter-Glo, 72 h; 400,000 tested, 3.4% active; further: on the % scale 0 is the no-effect control and ±100 the full control effect; nearly all actives have a fitted effect of over 60% in size
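In this primary screen, KB-V1 cells overexpressing P-gp are incubated with library compounds (lowest to highest concentration) for 72 h at 37 degrees C before a luminescent ATP viability read.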
VP16 counter: inhibits Gal4-VP16 luciferase reporter, ROR gamma counter-screen; 310,000 tested, 3.5% active; Potency, µM (titrated, usually from 53.6 µM), inactives show top-dose activity, negative = inhibition, usual class: inhibitors; Drosophila S2 Gal4-VP16 UAS-luciferase, luminescence, 20 h;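 further: Gal4-VP16 expression switched on by copper sulfate through the metallothionein promoter; on the % scale 0 is the no-effect control and ±100 the full control effect; nearly all actives have a fitted effect of over 50% in size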
KB-3-1 cytotox: kills parental KB-3-1 adenocarcinoma cells. AID 1347075. Potency, µM (top dose mostly 46.1 µM), usual class: cytotoxic. KB-3-1 viability, CellTiter-Glo ATP luminescence, 72 h. 400,000 tested, 1.4% active; further: on the % scale 0 is the no-effect control and ±100 the full control effect; nearly all actives have a fitted effect of over 60% in size
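Cytotoxicity in the drug-sensitive parental line KB-3-1 was scored as loss of CellTiter-Glo luminescence following 72 h incubation with compound. Values come from curve fitting of normalized concentration-response data.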
MCF10A rerep: DNA re-replication induction in MCF 10a cells; MCF 10A DNA re-replication, Hoechst nuclear intensity, 48 h; Potency, µM (titrated, usually from 46.1 µM), for the others: at the top dose activity, positive = re-replication, actives largely listed as activators; 350,000 tested, 2.9% active; further: % of control where 0% means no effect; nearly all actives have a fitted effect of over 50% in size
RORgamma inh: inhibitors of mouse ROR gamma transcriptional activity; Drosophila S2 Gal4-RORgamma UAS-luciferase reporter, 20 h; Potency, µM (highest dose often 53.6 µM), inactives show top-dose activity change, negative = inhibition, hits mostly inhibitors; 310,000 tested, 5.4% active; AID 2551; further: on the % scale 0 is the no-effect control and ±100 the full control effect; nearly all actives have a fitted effect of over 60% in size
Target sequence (P51450 whole entry, looked up, the tested form may be a part): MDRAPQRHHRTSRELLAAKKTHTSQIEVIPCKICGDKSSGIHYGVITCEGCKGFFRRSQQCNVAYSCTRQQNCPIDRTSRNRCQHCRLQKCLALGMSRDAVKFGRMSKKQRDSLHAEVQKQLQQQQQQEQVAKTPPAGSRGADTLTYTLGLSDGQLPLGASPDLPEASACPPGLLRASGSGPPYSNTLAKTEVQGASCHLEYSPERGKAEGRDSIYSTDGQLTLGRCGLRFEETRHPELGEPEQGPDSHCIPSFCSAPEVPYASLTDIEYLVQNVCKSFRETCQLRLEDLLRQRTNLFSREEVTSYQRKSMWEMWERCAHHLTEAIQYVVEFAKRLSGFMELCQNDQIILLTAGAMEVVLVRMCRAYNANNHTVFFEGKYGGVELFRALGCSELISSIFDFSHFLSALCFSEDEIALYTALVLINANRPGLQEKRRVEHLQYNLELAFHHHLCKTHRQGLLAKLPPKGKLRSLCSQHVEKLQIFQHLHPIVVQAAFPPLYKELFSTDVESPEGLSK
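In this cell-based reporter format, copper sulfate (700 uM final) drives Gal4–ROR gamma fusion expression from a metallothionein promoter in Drosophila Schneider cells; compounds preincubated 1 hr, reporter read after 20 hr at ambient temperature.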
* hit, by the source's call; i = inactive; ? = inconclusive; · = no result shown; [ ] = dose if it differs, or a comment. Rows were chosen to be rich in hits. Some 10% of all compounds tested hit in one or more screens of this group. The call rests on the fitted dose curve; in most records, active means well fitted curve in the direction sought with a large enough effect; inconclusive means small, poorly fitted or top-dose-only effect, or another doubt; inactive means no such curve, though single readings can be large; an effect the other way counts as inactive or inconclusive. Potency means the concentration at half of the fitted maximal effect.

SMILES | SW480 rereplic | KB-V1 cytotox | VP16 counter | KB-3-1 cytotox | MCF10A rerep | RORgamma inh
CC(=O)c1c(O)cccc1O | · | · | -4.3% | · | · | ?
COc1ccccc1N1CCN(C(=S)Nc2cccc(C)c2)CC1 | ? | ? | 20µM* | ? | 16.4µM* | 5.01µM*
Cc1cc(C)n(-c2nnc(C)n2/N=C/c2ccco2)n1 | 2.0% | i | 7.3% | i | 11.1% | -4.1%
COc1ccc(NC(=O)CC2C(=O)N(c3ccc(C)cc3)C(=O)N2Cc2ccc3c(c2)OCO3)cc1 (configuration not stated) | · | i | · | i | · | ·
COc1ccccc1Nc1nc(N)nc(CN2CCC(C)CC2)n1 | 2.4% | i | -6.4%[10 µM] | i | 0.8% | ?
Cc1cc(C)cc(OCC(=O)N/N=C/c2ccc([N+](=O)[O-])o2)c1 | ? | ? | ? | i | ? | 8.91µM*
CCCCC[C@@H](C)N1C[C@@H](COCc2ccccc2)Oc2cc(N3CCC[C@@H]3CO)ccc2S1(=O)=O | · | 16.4µM* | · | ? | · | ·
Cc1sc2ncnc(N3CCC(C(=O)NNC(=O)COc4ccccc4Cl)CC3)c2c1C | 4.0% | ? | · | i | 4.11µM* | ·
NC(=O)CSc1ncc2c(n1)-c1ccccc1N(Cc1cccc(F)c1)S2(=O)=O | · | i | · | i | · | ·
C/C(CC(=O)Nc1ccc(Cl)cc1Cl)=N\NC(=O)c1ccncc1 | -7.0% | i | 17.8µM* | i | ? | ?
O=C(CCNS(=O)(=O)c1cccs1)N1CCN(c2cccc(C(F)(F)F)c2)CC1 | -1.9% | 16.4µM* | · | i | 4.3% | ·
Cc1ccc(C(=O)n2c3ccccc3c3ccccc32)cc1 | 20.6µM* | 8.2µM* | 3.4% | 10.3µM* | ? | 32.7%
CCCC1=Nc2cc(C(=O)NCCCOCC)ccc2Sc2ccccc21 | ? | 1.03µM* | -8.7% | 0.517µM* | ? | 10.0%
CC(=O)N1c2ccc(S(=O)(=O)NCC3CCC(C(=O)Nc4ncccc4C)CC3)cc2CC1C (configuration not stated) | -4.8% | i | -2.5% | i | 0.4% | -1.0%
CCn1c(SCC(=O)Nc2ccc(N3CCOCC3)cc2)nnc1-c1ccc(OC)cc1 | 3.3% | 16.4µM* | ? | i | -3.7% | -1.9%
S=C(Nc1ccc(Oc2ccccc2)cc1)N1CCN(c2ccccn2)CC1 | 6.9% | i | ? | i | 20.8% | 11.2µM*
Cc1ccc2sc(N(CCCN(C)C)C(=O)c3ccc(Br)s3)nc2c1C | -63.5% | ? | -16.9% | ? | 13µM* | ?
C#CCn1c(C2CC(=O)N(c3ccc(OC)cc3)C2)nc2ccccc21 (configuration not stated) | · | i | · | i | · | ·
CCS(=O)(=O)Nc1ccc(-c2nc3cccnc3s2)cc1 | -6.7% | i | -25.4% | i | 27.5% | ?
COC(=O)C1=CN(c2ccc(F)cc2)C(N)=C(C#N)C1c1cccc(F)c1 (configuration not stated) | · | 8.2µM* | · | ? | · | ·
Cc1oc(-c2ccccc2Cl)nc1CSCC(=O)O | -1.1% | i | 7.94µM* | i | 5.5% | -126.5%
O=C1C=CC(=O)N1N(c1ccccc1)c1ccccc1 | ? | i | ? | i | 5.17µM* | -43.2%
CC(C)=CCC1C(=O)N(c2ccccc2)N(c2ccccc2)C1=O | ? | · | ? | · | 29.9µM* | -20.0%[10 µM]
OCCN1CCN(c2ncnc3c2ncn3[C@H]2CN(Cc3ccc(F)cc3)C[C@@H](CO)O2)CC1 | · | i | · | i | · | ·
N#C/C(=C\c1ccncc1)c1nc2ccccc2[nH]1 | -1.2% | i | 1.3% | i | ? | -4.8%
